Compound activity as filed in PubChem.
Only some compounds are listed: those with a hit (about 21% of all), similar ones and a draw of the others.
SARS PLpro yeast – SARS-CoV PLP inhibition in yeast; S. cerevisiae expressing SARS-CoV PLpro, growth rescue; Potency, µM (top dose mostly 32.9 µM), actives largely listed as activators; 0.19% of 330,000 active; AID 485353; calls by dose curve; also: nearly all actives have a fitted effect of over 55% in size
NS1 inh – influenza NS1 inhibition; 0.4% of 270,000 active; Potency, µM (highest dose often 46.1 µM); AID 2326; calls by dose curve; also: actives are rising curves; nearly all actives have a fitted effect of over 50% in size
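In this qHTS, NS1 from influenza A is expressed in budding yeast, where it slows growth. Cells are switched from glucose to 2% galactose medium (pH 6.0, -URA), treated with compound, and growth recovery is read at OD600.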
Shiga toxin inh – blocks Shiga toxin action in Vero cells. Vero cells, Shiga toxin protein synthesis inhibition reporter. inhibition, % at 38.7 µM. 9.2% of 290,000 active. AID 2315; in the data active = inhibition mostly above about 28%, no sharp cut-off; inactive = mostly below about 43%
Pf growth 96h – P. falciparum growth inhibition at 96 hour, primary screen for plastid delayed-death inhibitors | 6.9% of 320,000 active | Potency, µM (titrated, usually from 28.7 µM), usual class: inhibitors | P. falciparum luciferase reporter growth, 96 h
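Infected RBCs, 2% Hct / 0.05% parasitemia final; luciferase-reporter P. falciparum; cpd 96 h, 37 C, 5% CO2; luciferase detection reagent; luminescence.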
Cycloheximide cs – affects cycloheximide protein synthesis inhibition readout, counter-screen; cell reporter, cycloheximide protein synthesis inhibition counterscreen; max response, %; 12% of 300,000 active; AID 2314; in the data active = max response mostly above about 13%, no sharp cut-off; inactive = mostly below about 14%; also: read at 38.3 µM for the half of the compounds with a filed dose
Pf growth 48h – inhibits P. falciparum growth in the first generation, 48 h; P. falciparum luciferase growth in erythrocytes, 48 h; Potency, µM (highest dose often 28.7 µM), hits mostly inhibitors; 5.9% of 310,000 active; AID 504832
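Erythrocytes infected with P. falciparum carrying an integrated firefly luciferase reporter (2% hematocrit, 0.1% parasitemia final) were exposed to compounds in RPMI 1640 with 0.5% Albumax at 37 C, 5% CO2. Growth inhibition was scored as reduced luminescence.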
A number is an active result; . = inactive; ? = inconclusive; / = no result given; [ ] = another dose, or the depositor's remark. Unless noted, calls follow the shape of the dose curve; as a rule, active = well fitted inhibition curve with a large enough effect; inconclusive = small, poorly fitted or top-dose-only effect, or another doubt; inactive = no such curve, though single readings can be large or run the other way.

SMILES	SARS PLpro yeast	NS1 inh	Shiga toxin inh	Pf growth 96h	Cycloheximide cs	Pf growth 48h
Cc1ccc(C)n1-c1ccc(C(=O)NN)s1	.	/	26	?	26	?
c1ccc2c(c1)NC1(CCCCCC1)n1c-2nc2ccccc21	.	.	77	/	34	.
COc1cccc(NC(=O)Nc2cc(C(=O)O)ccc2N2CC3CC(C2)c2cccc(=O)n2C3)c1 (stereo unspecified)	.	.	.	1.5µM	.	.
CCCCC(=O)Nc1nnc(SCC(=O)Nc2ccc(OC)cc2)s1	.	.	93	.	41	.
CCOC(=O)c1[nH]c2ccccc2c1NC(=O)c1ccc(S(=O)(=O)N(C)C)cc1	?	.	.	10µM	.	10µM
COc1ccc(NC(=O)CSc2nnc(-c3cccnc3)s2)cc1	.	.	.	6.6µM	.	.
O=C(CCN1CCOCC1)Nc1cc(C(=O)Nc2ccc(Cl)cc2)ccc1N1CC2CC(C1)c1cccc(=O)n1C2 (stereo unspecified)	.	.	.	?	.	12µM
CCCCCCC1(C)NC(=S)N(c2ccccc2)N1 (stereo unspecified)	.	/	.	.	.	.
CC1CC(C)CN(C(=O)CSCC(=O)Nc2nc(-c3cccs3)cs2)C1 (stereo unspecified)	.	.	.	.	.	.
COc1c(O)ccc2c1CN1CCc3cc4c(cc3[C@@H]1C2)OCO4	/	.	/	/	/	/
O=C(OCCNc1ccc(C(F)(F)F)cc1[N+](=O)[O-])c1cc2ccccc2oc1=O	.	.	.	.	18	.
CC(C)CNC(=O)c1cccc(NC(=O)COc2ccc([N+](=O)[O-])cc2)c1	.	.	.	?	.	?
CCOc1ccc(CNS(=O)(=O)c2c(C)nc3sccn3c2=O)cc1OC	.	.	.	.	.	.
O=S(=O)(c1ccc2c(c1)nc(COc1ccc(Cl)cc1)n2CC1CCCO1)N1CCOCC1 (stereo unspecified)	.	.	.	12µM	.	?
O=C(CCCC1=NS(=O)(=O)c2ccccc2N1)OCc1ccc(Cl)cc1	.	.	.	?	.	?
CCCNC(=O)c1ccc(N2CCC3(CC2)CC(c2cccc(Br)c2)=NO3)c(NC(=O)c2cccc(C)c2)c1	.	/	/	?	/	?
O=C(O)/C=C1\NC(=O)c2ccccc21	?	.	.	?	.	.
COc1ccc(NC(=O)Nc2ccc(F)c(Cl)c2)cc1	.	/	91	.	65	.
CCOC(=O)c1oc2ccccc2c1NC(=O)c1ccc(S(=O)(=O)N(C)C)cc1	.	.	.	.	.	?
COc1ccc(C(=O)COC(=O)[C@H](C)Nc2ccc(C(F)(F)F)cc2[N+](=O)[O-])cc1	.	.	.	/	.	.
CCc1ccccc1NC(=O)C1CCCN1C(=O)Nc1ccc(C)cc1 (stereo unspecified)	.	.	.	.	.	.
Cc1cc(C(=O)CN2CCCC2)c(C)n1-c1ccc(F)cc1	.	.	.	?	.	?
CN(C)S(=O)(=O)c1ccc(C(=O)Oc2cc(=O)[nH]c3ccccc23)cc1	.	.	.	8.3µM	.	.
Cc1c(Cl)cccc1NC(CC(=O)c1ccccc1)C(=O)O (stereo unspecified)	.	.	150	.	70	.
Cc1cc(C(=O)CN2CCCCC2)c(C)n1-c1ccc(F)cc1	.	.	56	.	37	.
SMILES	SARS PLpro yeast	NS1 inh	Shiga toxin inh	Pf growth 96h	Cycloheximide cs	Pf growth 48h
CC1CN(C(=S)NC(=O)c2ccco2)CC(C)O1 (stereo unspecified)	.	.	.	.	.	.
CC1(c2ccccn2)Nc2ccccc2-c2nc3ccccc3n21 (stereo unspecified)	.	.	.	.[5.75 µM]	.	1.7µM
C=CCNC(=O)c1c[nH]c2ccc(S(=O)(=O)N(C)c3ccc(OCC)cc3)cc2c1=O	.	.	.	.	.	?
Cc1ccccc1OCCNc1ccc(C(F)(F)F)cc1[N+](=O)[O-]	.	.	.	.	20	.
O=C(Nc1cccnc1)Nc1ccc(F)c(Cl)c1	.	/	.	.	15	?
CCCCN1CC(=O)N2[C@H]3c4ccc(OC)cc4OC[C@@H]3[C@H](C(=O)OCC)[C@]2(C)C1=O	.	/	/	?	/	.
O=C(CSCC(=O)N1CCCCC1)Nc1nc(-c2ccc(Cl)s2)cs1	.	.	.	.	16	/
CC(C)(C)OC(=O)NCc1ccc(CNC(=O)c2nc[nH]c2C(=O)NCc2ccccc2)cc1	.	/	/	2.9µM	/	10µM
O=C(NN=C1c2ccccc2-c2ccccc21)c1ccccn1	.	.	.	.	.	.
CC(C)C[C@H](NC(=O)c1nc[nH]c1C(=O)NCc1ccc(CNC(=O)OC(C)(C)C)cc1)C(=O)OCc1ccccc1	.	?	.	?	.	?
O/N=C1\CCCc2c1nc(-c1ccccc1F)n2O	.	.	.	.	.	.
CC(C)CN(CCCNC(=O)CN1N=C(c2ccc(Cl)cc2)CCC1=O)CC(C)C	.	.	.	?	.	?
CCCCCC1(C)NC(=S)N(c2ccccc2)N1 (stereo unspecified)	.	/	.	.[5.75 µM]	20	.
CCOc1cc(/C=C2\CCn3c2nc2cc(Cl)ccc2c3=O)ccc1O	.	.	.	.	.	.
c1ccc2c(c1)NC1(CCCCC1)n1c-2nc2ccccc21	.	.	.	.	26	/
Cc1nnc(SCC(=O)NCc2ccco2)n1-c1ccc(F)cc1	.	.	.	.	.	.
COc1ccc2[nH]c(C)c(CCNc3ccc(C(F)(F)F)cc3[N+](=O)[O-])c2c1	.	?	.	15µM	.	?
O=C(Nc1ccc(Cl)c(Cl)c1)Nc1ccccc1O	.	.	91	.	57	.
CCc1cccc(NC(=O)CCNS(=O)(=O)c2ccc3c(c2)oc(=O)n3C)c1	.	.	.	?	.	.
Cc1ccc(CSc2nnc(NC(=O)C3=COCCO3)s2)cc1	.	/	/	.	/	.
CC(C)(C)OC(=O)NCc1ccc(NC(=O)c2nc[nH]c2C(=O)N[C@@H](Cc2ccccc2)C(=O)OCc2ccccc2)cc1	.	?	.	4.1µM	.	8.3µM
Cc1nn(CCC#N)c(NC(=O)c2ccc(Cl)cc2Cl)c1P(=O)(Nc1ccc([N+](=O)[O-])cc1)N1CCOCC1 (stereo unspecified)	.	.	.	/	.	8.3µM
CC(C)OC(=O)C(C(=O)C(F)(F)F)c1cc(NS(=O)(=O)c2ccc3ccccc3c2)c2ccccc2c1O (stereo unspecified)	.	.	.	3.3µM	.	9.3µM
Cc1cc(C)c(C)c(S(=O)(=O)NC(C(=O)NCCc2ccco2)C(C)C)c1C (stereo unspecified)	.	/	/	?	/	?
COc1ccc2c(c1OC)C[N+]1([O-])CCc3cc4c(cc3C1C2)OCO4 (stereo unspecified)	.	.	.	4.1µM	.	?
Cc1ccc(NC(=O)Nc2ccc(F)c(Cl)c2)cc1	.	.	82	.	30	.
C/C(=N\OCC(=O)OC(C)C(=O)Nc1ccc(C(N)=O)cc1)c1ccc2c(c1)OCO2 (stereo unspecified)	.	.	.	.	.	.
